Experimental data reported in PubChem BioAssay (NCI).
This is part of a sample that, as a whole, favours compounds with a hit. Of some 83,000 tested, about 20% had one in any assay.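 Values shown are percent growth following 48 h exposure of cells in 96-well plates to a single concentration of compound; below 10 was considered active.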 Activity calls are given as the source filed them.

Tests used:
Test in all cases: NCI-60 one-dose screen, 48 h (100 = growth as untreated, 0 = no growth, -100 = all killed)
Details in all cases: 10 µM unless noted
[1] = tested on: T-47D breast
[2] = tested on: BT-549 breast
[3] = tested on: MDA-MB-435 melanoma
[4] = tested on: SW-620 colon
[5] = tested on: MCF7 breast
[6] = tested on: HCT-116 colon
[7] = tested on: HCC-2998 colon
[8] = tested on: KM12 colon

Measured: growth

Cc1cc(N2CCN(c3ccnc4cc(Cl)ccc34)CC2)nc(N2CCOCC2)n1
inactive: [1] 46.9% | [2] 86% | [3] 88.7% | [4] 101% | [5] 75.1% | [6] 70.3% | [7] 89% | [8] 85.6%

CCNc1ncnc2c1cnn2C1CCCO1 (stereo not drawn)
inactive: [1] 104% | [2] 105% | [3] 103% | [4] 100% | [5] 102% | [6] 100% | [7] 109% | [8] 99.1%

CCCCN(CCCC)CCCn1c(-c2ccccc2)ccc1-c1ccccc1
inactive: [1] 67.4% | [2] 74.1% | [3] 85.7% | [4] 65.1% | [5] 58.4% | [6] 34.1% | [7] 59.9% | [8] 61.7%

COc1cccc(NC(=O)c2sc3nc(C)c(C(C)=O)cc3c2N)c1
active: [3] -41.1%
inactive: [1] 54% | [2] 53.7% | [4] 39.3% | [5] 30.1% | [6] 37.8% | [7] 54.5% | [8] 37.8%

COC(=O)c1ccc(Cn2cnc3c(N)ncnc32)cc1
inactive: [1] 106% | [2] 119% | [3] 123% | [4] 109% | [5] 98.3% | [6] 104% | [7] 105% | [8] 117%

O=C1CSC(=S)N1CCc1ccc(O)cc1
active: [8] 8.84%
inactive: [1] 38.1% | [2] 105% | [3] 65.8% | [4] 53.8% | [5] 37.6% | [6] 71.5% | [7] 102%

NS(=O)(=O)c1ccc(CN=C2NC(=O)S/C2=C\c2ccc(Br)cc2)cc1
inactive: [1] 99.2% | [2] 103% | [3] 101% | [4] 97.9% | [5] 93.5% | [6] 94.7% | [7] 107% | [8] 109%

COc1ccc(-c2nc3cc(C(=O)Nc4cc(OC)c(OC)c(OC)c4)ccc3n2C2CCCCC2)cc1
inactive: [1] 97.4% | [2] 94.6% | [3] 46% | [4] 92.5% | [5] 91.2% | [6] 93.5% | [7] 104% | [8] 91.9%

COc1cccc(-c2nc3sccn3c2-c2ccnc(NCCNS(=O)(=O)c3ccc(F)cc3)c2)c1
inactive: [3] 23.3% | [4] 42.5% | [5] 18.7% | [6] 22.2% | [7] 50.1% | [8] 22.3%
active: [1] -4.43% | [2] 9.19%

CN1CCN(c2nc(NCCCCNc3ccnc4cc(Cl)ccc34)c3ccccc3n2)CC1
inactive: [1] 96.1% | [2] 74.6% | [4] 41.2% | [5] 51.3% | [6] 53.1% | [7] 57.4% | [8] 65.5%
active: [3] -10.5%

COc1ccc(-c2cc(=O)c3c(OC)c4ccoc4cc3o2)cc1
inactive: [1] 87.2% | [2] 113% | [3] 89.6% | [4] 93.2% | [5] 98% | [6] 98% | [7] 106% | [8] 100%

O=C(/C=C/c1cc(CN2CCOCC2)c(O)c2ncccc12)c1cc(CN2CCOCC2)c(O)c2ncccc12
inactive: [2] 12.8% | [3] 21% | [4] 18.7% | [5] 10% | [6] 21.7% | [7] 37.2% | [8] 21.7%
active: [1] 7.07%

COc1cc(-c2nn(-c3ccc(C)cc3)cc2C(=O)O)ccc1O
inactive: [1] 89.5% | [2] 103% | [3] 87.3% | [4] 103% | [5] 93.4% | [6] 99.7% | [7] 92.5% | [8] 64.7%

O=C1c2cc3c(cc2-c2c1c1ccc(Cl)cc1c(=O)n2CCCN1CCOCC1)OCO3
inactive: [1] 28.6% | [2] 59.6% | [3] 85.4% | [4] 57.2% | [5] 18.5% | [6] 56.3% | [7] 74.4% | [8] 75.2%

COc1ccc(/C=C\c2cc(OC)c(OC)c(OC)c2)cc1OC(=O)c1cccc(Cn2cc(CCOC(=O)[C@H](N)Cc3cn(C)c4ccccc34)nn2)c1
active: [2] 3.82% | [3] -32.7% | [6] 3.68% | [8] 5.51%
inactive: [1] 70.2% | [4] 28.6% | [5] 12.6% | [7] 20.7%

CCN1CCN(c2nc(NCCCNc3ccnc4cc(Cl)ccc34)c3ccccc3n2)CC1
active: [1] -4.69% | [3] -81.7% | [4] 9.73%
inactive: [2] 68.7% | [5] 23.2% | [6] 20.7% | [7] 21.9% | [8] 29.3%

COc1cc(/C=C/c2cc(O)c3cc(C(C)=O)c(=O)oc3c2)cc2c1O[C@]1(C)CC[C@@H](O)C(C)(C)[C@H]1C2
inactive: [1] 60% | [2] 35% | [3] 21.2% | [4] 28.4% | [6] 44.2% | [7] 67% | [8] 57.6%
active: [5] 5.64%

CCCCCC(=O)Oc1ccc(/C(=C(\C)c2ccc(OC)cc2)c2ccc(OCCN3CCCCC3)cc2)cc1
inactive: [1] 34.8% | [2] 72.6% | [3] 62.6% | [4] 65.1% | [5] 24.8% | [6] 53.2% | [7] 66.7% | [8] 52.8%

COc1ccc(Nc2cc(C)nc(N3CCN(c4ccnc5cc(Cl)ccc45)CC3)n2)cc1
active: [1] 7.42% | [3] 2.27% | [5] 9.32% | [6] 0.65%
inactive: [2] 51.2% | [4] 25.4% | [7] 41.2% | [8] 23.1%

COc1ccc2c(c1)c(-c1nonc1-c1cn(C)c3ccccc13)cn2C
active: [3] 1.09%
inactive: [1] 33.5% | [2] 60.2% | [4] 24.5% | [5] 24% | [6] 26.6% | [7] 45.4% | [8] 25.7%

COc1cc(-c2ccc3c(c2)NC(=O)/C3=C\c2ccc[nH]2)ccc1O
active: [5] 6.69% | [7] 1.36% | [8] 1.34%
inactive: [1] 35.2% | [2] 46.5% | [3] 12.2% | [4] 28.8% | [6] 14.1%

CSc1nc(Nc2cccc(NC(=O)/C(C#N)=C/c3c(Cl)cccc3Cl)c2)c(C#N)c(-c2cccc([N+](=O)[O-])c2)n1
inactive: [1] 37.6% | [2] 71.6% | [3] 43.2% | [4] 38.1% | [5] 11.3% | [6] 35.6% | [7] 60.8% | [8] 78.3%

COc1ccc(-n2nc(C)c3c(Nc4ccc(NC(=O)Nc5cc(C(F)(F)F)ccc5F)cc4)ncnc32)cc1
inactive: [1] 11.8% | [2] 65.4% | [3] 53% | [4] 46% | [5] 34.2% | [6] 22% | [7] 21.2% | [8] 16.5%

Cc1cc(Nc2ccc(C)c(Cl)c2)n2nc(C(F)(F)F)nc2n1
inactive: [2] 69.6% | [3] 34.5% | [4] 40.6% | [5] 77.9% | [6] 18.5% | [7] 74.5% | [8] 62%
active: [1] -0.705%

CCCCn1c(-c2ccc(C(=O)O/N=C(\N)c3ccc4c(c3)OCO4)cc2)nc(-c2ccccc2)c1-c1ccccc1
active: [1] 0.0231% | [6] 4.35%
inactive: [2] 54.5% | [3] 46.1% | [4] 60.3% | [5] 48.1% | [7] 61.5% | [8] 36.8%

COc1ccc(O)c(N=Nc2nccs2)c1
inactive: [1] 37% | [2] 95.6% | [3] 104% | [4] 62.3% | [5] 64.3% | [6] 65.5% | [7] 89.4% | [8] 73.3%

COc1cc2c(cc1-c1c(C)noc1C)ncc1nc(C3CCC(F)(F)CC3)n([C@H](C)COC(F)F)c12
inactive: [1] 46% | [2] 61.9% | [3] 36.8% | [4] 57.3% | [5] 18.7% | [6] 33% | [7] 46.4% | [8] 45.4%

COc1cc2c(cc1-c1c(C)noc1C)ncc1nc(C3CCCC3)n([C@H](C)COC(F)F)c12
inactive: [1] 29.7% | [2] 54.8% | [3] 32.4% | [4] 57.5% | [5] 19.9% | [6] 31% | [7] 43.3% | [8] 45.8%

CC1(C)CC[C@]2(C(=O)Nc3ccccn3)CC[C@]3(C)C(=CC[C@@H]4[C@@]5(C)C/C(=C/c6cccnc6)C(=O)C(C)(C)[C@@H]5CC[C@]43C)[C@H]2C1
inactive: [1] 12.8% | [2] 42.2% | [3] 38.3% | [4] 33.9% | [5] 11.4% | [6] 11.4% | [7] 40.4% | [8] 40.1%

O=C1C=C(OCC=C(Cl)Cl)C(=O)c2ccccc21
active: [3] -55.7%
inactive: [1] 38.9% | [2] 78.6% | [4] 78.3% | [5] 26.6% | [6] 21.8% | [7] 112% | [8] 91%

NC(N)=N/N=C(/c1ccccc1)c1ccc(F)cc1
active: [3] -19.2% | [6] 2.71% | [7] -43.7% | [8] -7.82%
inactive: [1] 51.2% | [2] 14.7% | [4] 28.8% | [5] 12.3%
